Bioassay records from PubChem.
ADAM17 inh – inhibitors of human ADAM17; P78536; recombinant ADAM17, EDANS/DABCYL FRET peptide cleavage; inhibition, % at 6.95 µM; actives 0.83% (n = 370,000); AID 720648;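 active = inhibition above the mean of compounds lying between control limits plus 3 SD, set per campaign, cut at about 8.5% in these data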;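 also: 0% = DMSO-only wells as the low control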
rRNA inh HTS – inhibitors of bacterial rRNA selective over humanized ribosomes | E. coli WT GFP vs humanized-ribosome RFP mutants, fluorescence, 24 h; stronger effect = lower value; DMSO median 0, no signal -100 | GFP signal change (wild-type ribosome), % (test concentration not listed) | actives 1.6% (n = 350,000);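 active = significant combined selectivity score with lowered wild-type GFP, culture density cut under 30%, mutant RFP and density less affected; inactive = any of these conditions unmet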
ADAM10 inh – inhibitors of human ADAM10 | actives 0.62% (n = 370,000) | inhibition, % at 7 µM | O14672 | recombinant ADAM10, EDANS/DABCYL FRET peptide cleavage, 3 h | AID 720582;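 active = inhibition above a per-campaign cutoff equal to the mean of compounds falling between control-based bounds plus 3 SD, cut at about 20% in these data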;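 also: 0% = DMSO wells while the 100% control is not disclosed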
KLK7 zymogen act – proKLK7 (human) activation, primary screen. P49862. purified proKLK7, EDANS-DABCYL substrate fluorescence; 100% is mature enzyme control, 0% vehicle. activation, % at 7 µM. actives 0.9% (n = 370,000). AID 652039;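 active = activation above the mean of all tested compounds plus 3 SD, computed per campaign excluding outliers beyond control limits, cut at about 13% in these data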
Target sequence (P49862 whole entry, looked up): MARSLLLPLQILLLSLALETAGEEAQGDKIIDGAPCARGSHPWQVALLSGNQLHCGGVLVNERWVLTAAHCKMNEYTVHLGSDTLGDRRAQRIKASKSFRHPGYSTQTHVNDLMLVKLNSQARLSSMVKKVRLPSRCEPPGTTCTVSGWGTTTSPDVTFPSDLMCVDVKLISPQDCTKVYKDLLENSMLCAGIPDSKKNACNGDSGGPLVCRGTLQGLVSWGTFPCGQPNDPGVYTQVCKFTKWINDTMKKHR
FGF22 binding-1 – FGF22 (human) thermal shift binding; Q9HCT0; recombinant FGF22 thermal shift, SYPRO orange fluorescence; percent of sucrose octasulfate shift, DMSO zero; activity (Tm shift, normalised), % at 9.99 µM; actives 1.5% (n = 340,000);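 active = mean Tm shift, scaled 0 neutral to 100 positive control, at about 1.3% or above, every replicate too, limit read from the data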
Target sequence (Q9HCT0 whole entry, looked up): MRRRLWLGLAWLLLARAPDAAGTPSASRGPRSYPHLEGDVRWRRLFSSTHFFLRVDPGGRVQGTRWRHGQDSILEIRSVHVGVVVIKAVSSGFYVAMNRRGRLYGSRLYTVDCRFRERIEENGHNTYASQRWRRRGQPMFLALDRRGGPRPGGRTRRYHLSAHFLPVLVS
FGF22 binding-2 – binds human FGF22 shifting its melting temperature. actives 2% (n = 1,000). thermal shift activity, °C (ΔTm) at 38 µM. recombinant FGF22 thermal shift, SYPRO orange fluorescence. AID 720646. shares compounds with FGF22 binding-1;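 active = fitted rise in melting shift crosses a set limit at or below the top valid dose tested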
TSA no protein – counter-screen for FGF22 binders: compound-only thermal shift, no protein; shares compounds with FGF22 binding-1; compound-only SYPRO orange thermal shift counter-screen; actives 2% (n = 1,000); AC50, µM (doses to about 38 µM); AID 743019;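 active = rising signal whose fitted curve reaches the 0.54 level within the top valid dose, showing a melting point, actives reach about 13 µM in these data; inactive = the rest, including activity in the opposite direction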; also: value is where the raw curve crosses a fixed level and not half-maximal
Numbers without * were called inactive; i = inactive; x = no result given; ! = a repeat was not active; [ ] = another dose, or the depositor's remark. A selection: hits, their analogues and other compounds. The true share with any hit is near 3.8%.

SMILES	ADAM17 inh	rRNA inh HTS	ADAM10 inh	KLK7 zymogen act	FGF22 binding-1	FGF22 binding-2	TSA no protein
O=C(Nc1ccccc1)Nc1ccc2snnc2c1	0	x	1	0	x	x	x
CC(=O)Nc1ccc(S(=O)(=O)NCCc2c[nH]c3ccc(C)cc23)cc1	6	-1	9	1	1.4*	0.079	i
CCCCOc1ccc(CSCCNC(=S)Nc2ccccc2)cc1	5	9	14	0	1	x	x
C[C@@H]1CN([C@@H](C)CO)C(=O)c2cccc(NS(=O)(=O)c3ccccc3)c2O[C@@H]1CN(C)Cc1ccc(C(F)(F)F)cc1	x	3	x	x	0	x	x
CC(C)C#Cc1ccc([C@H]2[C@H](CO)N3C(=O)CN(C(=O)C4CCCCC4)C[C@@H]23)cc1	x	5	x	x	1.6*	0.47	i
C/C=C/c1ccc2c(c1)O[C@@H](CN(C)Cc1ccncc1)[C@@H](C)CN([C@@H](C)CO)S2(=O)=O	x	-6	x	x	1.6*	0.19[42 µM]	i
Oc1ccc(C=NNC(=S)Nc2ccccc2)nc1	-14	-33	-53	-2	1.5*	0.039	i
CCC(=O)N(C)C[C@H]1Oc2ncc(C#CCC(C)C)cc2C(=O)N([C@H](C)CO)C[C@@H]1C	x	3	x	x	0	x	x
COc1cccc(C(C(=O)NC2CCCCC2)N(C(=O)Cc2cccs2)c2ccc(-n3cnnn3)c(OC)c2)c1 (stereo unspecified)	-4	x	-8	0	x	x	x
NC(=O)Nc1ccc(C(=O)OCC(=O)Nc2sccc2C(N)=O)cc1	0	-10	6	0	1.5*	0.045	i
COc1cccc(C#Cc2ccc([C@H]3[C@@H](CO)N4C(=O)CN(C(=O)c5ccccc5)C[C@@H]34)cc2)c1	x	3	x	x	1.4*	0.001[42 µM]	i
CCN(CC)S(=O)(=O)c1cc(NC(=O)CN2CCN(c3ccccn3)CC2)ccc1C	-4	-15	-9	0	0	x	x
S=C(Nc1ccc(Cl)cc1)Nc1ccc2cn[nH]c2c1	-9	-53	-24	0	1.9*	0.26	i
COCC(=O)N1C[C@H]2[C@@H](c3ccccc31)[C@H](CO)N2C(=O)Nc1ccccc1F	x	-2	x	x	1.5*	-0.044	i
CCOc1cc(C=NNC(=O)c2cccc(S(=O)(=O)N3CCCC3)c2)ccc1O	3	7	1	0	2.4*	0.52	i
C[C@@H]1CN([C@H](C)CO)C(=O)c2cc(Br)cnc2O[C@@H]1CN(C)Cc1ccc(F)cc1	-1	12	-6	-1	21*!	0.098	i
C[C@H](CO)N1C[C@H](C)[C@H](CN(C)C(=O)Cc2ccccc2)Oc2cc(-c3ccccc3)ccc2S1(=O)=O	x	-10	x	x	0	x	x
CCS(=O)(=O)N[C@@H]1CC[C@H](CC(=O)Nc2ccc(-c3ccccc3)cc2)O[C@@H]1CO	x	-2	x	x	1.2*	0.14[35 µM]	i
CO[C@H]1CN(C)C(=O)c2cc(NC(C)=O)ccc2OC[C@@H](C)N(Cc2ccccc2C(=O)O)C[C@@H]1C	x	3	x	x	0	x	x
COCC(=O)N1C[C@@H](C)[C@@H](OC)CN(C)C(=O)c2cc(NC(=O)C3CCC3)ccc2OC[C@H]1C	x	3	x	x	0	x	x
O=C1NC[C@@H](CCCCN2C[C@H](Cc3ccccc3)N(CCc3ccc(O)cc3)C(=O)C2=O)N(CC2CCCCC2)C1=O	-4	-6	-7	0	1	x	x
CCOc1ccc(C2OC(=O)Cc3cc(OC)c(OC)cc32)cc1 (stereo unspecified)	-1	3	7	0	14*	0.097	i
O=C(c1ccccn1)N1C[C@H]2[C@@H](c3ccccc31)[C@@H](CO)N2C(=O)C1CCOCC1	x	4	x	x	-1	x	x
Cc1ccccc1C(=O)Nc1nnc(S(=O)(=O)N2CCCCC2)s1	1	4	-2	0	17*	0.005	i
C[C@@H]1CN([C@H](C)CO)C(=O)c2ccccc2-c2ccccc2CO[C@@H]1CN(C)S(=O)(=O)Cc1ccccc1	x	0	x	x	x	x	x
COCC(=O)N1CC2(C1)[C@H](c1ccc(-c3cccc(C)c3)cc1)[C@H](CO)N2C(=O)C1CC1	x	-2	x	x	1.5*	0.062[42 µM]	i
